The source of these data is PubChem BioAssay (NCI).

What all share (assay): NCI-60 one-dose screen, 48 h (100 = growth as untreated, 0 = no growth, -100 = all killed)
Common to all, as to settings: 10 µM unless noted

Assay [1] concerns HCT-15 colon.
In assay [2] the test system is HT29 colon.
Assay [3] has as its system SNB-75 CNS.
The subject of assay [4] is SNB-19 CNS.
Assay [5] concerns U251 CNS.
The subject of assay [6] is PC-3 prostate.
The test system of assay [7] is SK-MEL-5 melanoma.
Assay [8] deals with UACC-62 melanoma.
For assay [9], the system named is LOX IMVI melanoma.
Assay [10] concerns SK-MEL-28 melanoma.
The test system of assay [11] is SK-MEL-2 melanoma.
Assay [12] deals with EKVX NSCLC.
Assay [13] deals with SN12C renal.
The test system of assay [14] is UO-31 renal.
Assay [15] deals with TK-10 renal.
For assay [16], the system named is ACHN renal.
The subject of assay [17] is CAKI-1 renal.
Assay [18] concerns A498 renal.
Assay [19] relates to CCRF-CEM leukemia.
In assay [20] the test system is MOLT-4 leukemia.

This is part of a sample that, as a whole, favours compounds with a hit. Of some 83,000 tested, about 20% had one in any assay.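 Testing used 96-well plates and a 48-hour single-concentration exposure. Example: -40 means 40% of the starting cells died.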 Unmarked numbers belong to inactive results. Activity calls are given as the source filed them. How the source made its calls: active means growth percent below 10; inactive means the rest.

As to `COc1ccc(C2CC(c3cccc(Nc4ccncc4)c3)=NN2c2ccccc2)cc1` (stereo not given), the growth in [1] was -22.9% (active); in assay [2], -3.3% (active); in [3] it was 65.3%; in assay [4], 84.3%; in assay [5], 8.79% (active); in assay [6], 37.3%. For the same molecule, the growth in assay [7] was 49.2%; in assay [8], 97%; in assay [9] it was 28.5%; in assay [10] it was -88.3% (active); in assay [11], 71.7%; in assay [12] it was 87.2%. Further, the growth in assay [13] was 80.6%; in assay [14], 64.3%; in assay [15], 68.7%; in [16], 69.2%; in assay [17] it was 51.5%; in assay [18] it was 78%. In addition, the growth is 30.7% in [19] and 10.7% in [20].

In the case of `C=C(C)[C@@H]1CC[C@]2(C(=O)NCCCN(CCC#N)CCC#N)CC[C@]3(C)[C@H](CC[C@@H]4[C@@]5(C)CCC(=O)C(C)(C)[C@@H]5CC[C@]43C)[C@@H]12`, the growth in [1] is 101%; in [2], 99.1%; in assay [3] it was 92%; in [4], 98.9%; in assay [5], 94.1%; in [6] it was 94.4%. Also, the growth is 102% in assay [7]; 99.6% in [8]; 101% in [9]; 107% in [10]; 105% in [11]; 91% in assay [12]. Also, the growth in [13] was 98.2%; in assay [14] it was 87.3%; in [15], 98.4%; in assay [16], 107%; in assay [17], 94.4%; in assay [18] it was 102%. In addition, the growth was 106% in assay [19] and 110% in [20].

Consider `COc1ccc(/C=N/NC(=O)c2cccc3cc[nH]c23)cc1O`, for which the growth in assay [1] was 33.2%; in [2], 19.7%; in [3] it was 18.6%; in assay [4], 39.7%; in [5] it was 26.6%; in assay [6], 31.5%. Besides, the growth is 2.92% (active) in assay [7]; 33% in [8]; 53.1% in assay [9]; 63.4% in assay [10]; 52.3% in assay [11]; 32.1% in [12]. The growth in assay [13] was 53.9%; in [14] it was 60.4%; in assay [15], 47.1%; in assay [16], 57.9%; in [17], 46.5%; in assay [18], 74.5%. Besides, the growth in assay [19] was 0.582% (active); in [20], 38.2%.

Turning to `Cn1c(COC(=O)N2CCCCC2)nc2c(N3CCOCC3)nc(-c3ccccc3)nc21`, the growth in assay [1] is -43% (active); in [2], -33.4% (active); in [3] it was -85.4% (active); in assay [4], 17.7%; in assay [5], -70.9% (active); in assay [6], -57.5% (active). The growth in assay [7] is -95.6% (active); in assay [8], -92.7% (active); in assay [9] it was -90.4% (active); in assay [10], -96.8% (active); in assay [11], -79.6% (active); in assay [12] it was -59.4% (active). Further, the growth in [13] is -86.1% (active); in assay [14], -99.3% (active); in assay [15] it was -86.2% (active); in [16], -100% (active); in assay [17] it was -88% (active); in assay [18] it was -21.7% (active). In addition, the growth is -6.4% (active) in assay [19] and -5.2% (active) in assay [20].

Consider `c1cnc2nc3c(cc2c1)oc1ccccc13`, for which the growth in assay [1] was 101%; in assay [2], 105%; in [3] it was 76.6%; in assay [4], 92%; in [5], 97%; in assay [6], 104%. Further, the growth in assay [7] was 91.2%; in [8], 87.1%; in assay [9], 97.7%; in assay [10], 111%; in assay [11], 101%; in assay [12], 102%. The growth was 94.8% in assay [13]; 68.3% in [14]; 107% in assay [15]; 93.3% in assay [16]; 80% in assay [17]; 69.3% in assay [18]. In addition, the growth in [19] is 90.9%; in assay [20], 92.8%.

`Fc1ccc(C2CC(c3cccc(Nc4ccncc4)c3)=NN2c2ccc(Cl)cc2)cc1` (stereo not given): the growth is 3.49% (active) in assay [1]; 2.11% (active) in [2]; 78.4% in [3]; 87.5% in assay [4]; 8.99% (active) in [5]; 49.4% in [6]. The growth in [7] was 82.8%; in assay [8], 99.6%; in assay [9], -67.1% (active); in assay [10], 53.4%; in [11] it was 101%; in assay [12] it was 84.7%. Also, the growth in assay [13] was 68.5%; in assay [14], 52.9%; in assay [15], 84.6%; in [16], 75.6%; in assay [17] it was 43.6%; in [18] it was 78%. The growth is 42.6% in assay [19] and 24% in assay [20].

`CCC(C)C(N)C(=O)NNc1n[nH]c(=S)n1N` (stereo not given): the growth in assay [1] was 103%; in assay [2], 107%; in [3] it was 99.6%; in [4], 97.7%; in assay [5] it was 101%; in assay [6] it was 100%. Also, the growth was 100% in [7]; 101% in [8]; 101% in assay [9]; 107% in [10]; 102% in [11]; 95.5% in assay [12]. The growth in [13] is 99.2%; in assay [14], 85.3%; in [15], 104%; in [16], 101%; in assay [17] it was 91%; in [18] it was 93.8%. The growth is 99.7% in [19] and 101% in [20].

With `CC1(C)CN(c2cnc(C(=O)Nc3cc(F)cc4cccnc34)cn2)CCN1`, the growth in assay [1] is 59.3%; in [2], 47.1%; in assay [3] it was 72.9%; in assay [4] it was 93.1%; in assay [5], 89.5%; in [6], 44.8%. The growth was 89.3% in assay [7]; 106% in assay [8]; 69.7% in assay [9]; 80.2% in [10]; 99.8% in [11]; 73% in assay [12]. Besides, the growth in assay [13] was 72.1%; in assay [14], 40.9%; in [15], 79.3%; in assay [16], 31.3%; in [17] it was 62.4%; in assay [18], 74.3%. In addition, the growth in assay [19] is 44.5%; in [20], 38.5%.
